The entries come from a sample that favours hits as a whole.
Tgondii IFNg – inhibitors of Toxoplasma gondii growth with IFN-gamma | 3.8% of 69,000 active | Toxoplasma gondii growth in IFN-gamma-treated host cells; stronger effect = lower value | activity change, negative = inhibition, % (no concentration beside the values); in the data active means activity change below about -70%, passing the limit was not always enough;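 further: host cells are HeLa cells infected with Toxoplasma gondii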
* marks the source's active call; other numbers are inactive results; i = inactive.

SMILES | Tgondii IFNg
Nc1ncc(-c2ccc(F)cc2)c(-c2cnn(Cc3ccccc3)c2)n1 | -41
C[C@H]1[C@H](OC(=O)CCC(=O)O)O[C@@H]2O[C@@]3(C)CC[C@H]4[C@H](C)CC[C@@H]1[C@@]24OO3 | -80*
Cc1cc(C)n(Cc2nc(-c3ccc(NC(=O)c4ccc(F)c(Cl)c4)cc3)oc2C)n1 | 308
Cc1ccc(N2CC[C@@H](NS(C)(=O)=O)[C@@H]2Cc2ccccc2)nn1 | -12
Cc1ccc(S(=O)(=O)Nc2ccc3c(c2)C(=O)N([C@@H](C)CO)C[C@H](C)[C@H](CN(C)S(=O)(=O)c2cccs2)OCCCC[C@H](C)O3)cc1 | -107*
Cc1ccc2cc(CN(C)Cc3cnn(C)c3)c(=O)[nH]c2c1 | 2
CNC(=O)c1ccc(CN2CCCC(CCc3ccccc3C)C2)cc1 (stereo not given) | -7
Cn1ccnc1CN1C[C@H]2CN(C(=O)c3ccccc3)C[C@@H]2C1 | -48
Nc1ccnc(N2CCc3onc(-c4ccccc4F)c3C2)n1 | -20
CCCCNC(=O)c1ccc(-c2cccc(NC(C)=O)c2)o1 | -1
COc1ccc(-c2nc(C)c(CCNS(=O)(=O)c3ccc(Oc4ccccc4)cc3)s2)cc1OC | -97*
N#Cc1c(N)sc(-c2ccoc2)c1-c1ccco1 | 50
CCN1CCN(c2ncnc3sc(C(=O)NCCc4c[nH]c5ccc(OC)cc45)c(C)c23)CC1 | -33
Cc1nc(OCC(=O)Nc2ccc(Cl)c(C(F)(F)F)c2)c2ccccc2n1 | -69
CC1=C(C(=O)OCCN(Cc2ccccc2)c2ccccc2)C(c2cccc([N+](=O)[O-])c2)C(P2(=O)OCC(C)(C)CO2)=C(C)N1 (stereo not given) | -13
O=C(Nc1ccc(N2CCCCC2)cc1)c1ccccc1Cl | 199
CC1CCN(S(=O)(=O)c2ccc3c(c2)CCC(=O)N3CC(=O)NCc2ccc(Cl)cc2)CC1 | -56
CCc1ccccc1OCCCN(C)C(=O)c1cnc2cccc(C)n2c1=O | -3
O=C(c1ccc(O)cn1)N1C[C@@H]2C3CCC(CC3)[C@@H]2C1 | 12
Cc1cc(C)c(-c2cnc(-n3cnnc3)c(C)c2)c(C)c1 | -78*
O=C(O)CN1C(=O)/C(=N\N2C(=O)CSC2=S)c2ccccc21 | 26
COc1ccc2oc(C(=O)O)c(C)c2c1 | 31
Cc1cccc(C)c1OCCCN(C)C(=O)CN1CCOC1=O | 54
CCn1c(C)cc(C)c(C(=O)N2CCOC(c3ccc(Cl)cc3)C2)c1=O (stereo not given) | 6
COc1ccc(-c2nc(Cn3c(=O)c4c(C)cc(C)nc4n(-c4ccccc4)c3=O)c(C)o2)cc1 | 2
SMILES | Tgondii IFNg
CC(C)Sc1ccccc1C(=O)NCc1ccccn1 | 22
CC(=O)OC[C@H]1O[C@@H](Sc2cccc3cccnc23)[C@H](OC(C)=O)[C@@H](OC(C)=O)[C@H]1OC(C)=O | 4
O=C1CCc2cc(S(=O)(=O)Nc3ccc(Br)cc3)cc3c2N1CC3 | 243
O=C(Cc1ccc(F)cc1)NCCc1csc(-c2ccccc2)n1 | i
CC(C)Nc1ccnc(C2COCCN2C(=O)CS(C)(=O)=O)n1 (stereo not given) | 0
C[C@]12CCC3c4ccc(OS(=O)(=O)O)cc4CCC3C1CC[C@H]2O (stereo not given in full) | 9
CNC(=O)[C@H]1C[C@@H]2CN(C(=O)NC3CCCC3)C[C@H]1O2 | i
CCN1C(=O)CCc2cc(NS(=O)(=O)c3ccc4c(c3)OCCO4)ccc21 | -54
CO[C@H]1CN(C)C(=O)c2cc(NS(=O)(=O)c3cccc(Cl)c3)ccc2OC[C@H](C)NC[C@H]1C | -86*
CCN1CCOCC2(CCCN(C(=O)c3cc4ccccc4[nH]3)C2)C1 (stereo not given) | 1
Cn1c2ccccc2c2n[nH]c(=O)nc21 | -105*
CCCn1ncc(CN(Cc2ccc(F)cc2)CC2CCCO2)c1C (stereo not given) | 8
CC(=O)c1c[nH]c2ccc(C)cc2c1=O | 13
CCS(=O)(=O)N1CCC2(CC1)Nc1cc(OC)ccc1-n1cccc12 | -14
CC(C)CC(=O)N1CCc2c([nH]c3ccccc23)C12C(=O)N(C)c1ccccc12 (stereo not given) | 445
CC(C)CN1CC(C(=O)NCc2nc(-c3ccccc3)n[nH]2)CC1=O (stereo not given) | -45
CSc1ccc(C2c3[nH]c4ccccc4c3CCN2C(=O)c2ccccc2C)cc1 (stereo not given) | 159
Cc1cn(C2CC(O)C(CO)O2)c(=O)[nH]c1=O (stereo not given) | -7
C[C@]12CCC3c4ccc(O)cc4CCC3C1C[C@@H](O)[C@@H]2O (stereo not given in full) | -4
COc1ccc2[nH]c(=O)c3c(c2c1)OC(C)(C)C=C3 | -83*
Cc1scc(C(=O)NCC2CCC(c3ncc(Cl)cc3-c3ccncc3)CC2)c1C (stereo not given) | -88*
COCCN1C(=O)CCc2cc(NS(=O)(=O)c3ccc(F)cc3)ccc21 | 24
O=C(NCC1CCCOC1)[C@@H]1CN(Cc2ccccc2)C[C@H]1C(=O)c1ccc(F)cc1 (stereo not given in full) | 29
Cc1[nH]c(=O)[nH]c(=O)c1-c1ccc(C(C)N2CCCC2)cc1 (stereo not given) | -1
Cn1cc(-c2ccc3ccc(-n4ccc(C(=O)NCCO)n4)n3c2)cn1 | -2
SMILES | Tgondii IFNg
CCOc1ccccc1-c1nc(Cn2nnc(C(=O)Nc3ccccc3OC)c2C)c(C)o1 | -19
O=C1CCc2cc(S(=O)(=O)Nc3cccc4c3CCCC4)cc3c2N1CC3 | -114*
CN(C)c1cc(OC2CCN(C(=O)c3c[nH]c4ccccc34)C2)ncn1 (stereo not given) | -84*
O=C(c1ccco1)N1CCC[C@H]1Cn1nc(-c2ccc3c(c2)OCCO3)ccc1=O | -36
CCc1c(-c2nc(CCN(C)C(=O)c3cccn3C)no2)[nH]c2ccc(C)cc12 | -91*
CC(=O)Nc1ccc(C(=O)N2CCN(C(=O)c3ccco3)CC2)cc1 | -52
COc1ccc(C2NC(C(=O)O)Cc3c2[nH]c2ccccc32)cc1CN1CCN(c2ccc(F)cc2)CC1 (stereo not given) | 2
COc1cc(CNc2nc(-c3nnc(-c4ccc(C)cc4)o3)nc3ccccc23)cc(OC)c1OC | -46
CN(CC1CCCNC1)C(=O)c1ccc(CSc2ccccn2)cc1 (stereo not given) | 3
Cc1noc(C)c1S(=O)(=O)N1CCCC2(CC1)CN(C)C(=O)O2 (stereo not given) | -10
Cc1cccc(NC(=O)C2CCN(S(=O)(=O)c3ccc4[nH]c(=O)ccc4c3)CC2)c1 | -17
Cc1ccc(C2c3[nH]c4ccccc4c3CCN2C(=O)c2cccc(Cl)c2)cc1 (stereo not given) | -89*
CCCNC(=O)N1CCN(Cc2nc(-c3ccc(OCC)cc3)oc2C)CC1 | 2
Cc1nc(-c2ccc(Cl)cc2)sc1CCNC(=O)c1ccc(F)c(F)c1 | -77*
COCCN(C)C(=O)C1CC2(CO1)CN(Cc1ccc(OC)cc1)c1ccccc12 (stereo not given) | -35
COc1ccc(CCNC(=O)c2nnn(Cc3nc(-c4ccc(C)cc4)oc3C)c2C)cc1OC | 16
Cc1ccc(C)c(S(=O)(=O)Nc2ccc3c(c2)CCC(=O)N3CC(C)C)c1 | -52
CCOC(=O)c1nc(N(Cc2cccs2)C2CCCC2)c2ccccc2n1 | -76*
CC(C)n1cnc2c1C(C(=O)Cc1ccncc1)N(Cc1cccnc1)CC2 (stereo not given) | 14
Cn1nc(CN2CCCCC2)c2c1CN(C(=O)c1ccc(Cl)cc1)C2 | 14
CC1CCCCN1CCNC(=O)c1csc(-c2ccc(N3CCCC3)nc2)n1 (stereo not given) | -46
CCCCCCSc1ncc(C#N)c(N)n1 | -5
CN(C)CCNC(=O)c1cc(-c2cnc(NCc3ccccc3)nc2)cn1C | -36
COc1cccc(NC(=O)c2cc(-c3cnc(-c4cccnc4)nc3)cn2C)c1 | -7
CCc1cc(-c2ccc(C(C)N3CCOCC3)cc2)ccc1NC(C)=O (stereo not given) | 3
CCN1CCC2(CC1)OC(=O)C(C)=C2C(=O)Nc1ccc(C)cc1 | 115
CCc1ccccc1NS(=O)(=O)c1cc2c3c(c1)CCN3C(=O)CC2 | -52
